RORgamma inh – qHTS for inhibitors of ROR gamma transcriptional activity; Potency, µM (titrated, usually from 53.6 µM), inactives show at the highest dose activity change, negative = inhibition, actives largely listed as inhibitors; AID 2551, 2010; Drosophila S2 Gal4-RORgamma UAS-luciferase reporter, 20 h; 310,000 tested, 5.4% active; Nuclear receptor ROR-gamma (Mus musculus), P51450; also: nearly all actives have a fitted effect of over 60% in size
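Drosophila Schneider cells stably carrying a metallothionein-driven Gal4 DBD–ROR gamma fusion and a UAS-Photinus luciferase reporter were exposed to compound for 1 hr, then induced with copper sulfate (700 uM final) for 20 hr at ambient temperature before luminescence reading.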
NPSR antag – qHTS Assay for Antagonists of the Neuropeptide S Receptor: cAMP Signal Transduction | Q6W5P4 | CHO-NPSR cells, cAMP TR-FRET, antagonist mode | 220,000 tested, 1% active | AID 1461, 2008 | Potency, µM (series often up to 38.3 µM), inactives show top-dose activity change, negative = inhibition, actives largely listed as inhibitors; also: nearly all actives have a fitted effect of over 50% in size
B2AR arrestin – qHTS assay of beta-arrestin-biased ligands of beta2-adrenergic receptor | Beta-2 adrenergic receptor (Homo sapiens), P07550 | beta-arrestin recruitment to beta2AR, cell-based reporter | Potency, µM (doses to about 46.1 µM), inactives show at the top dose activation, usual class: activators | 330,000 tested, 0.02% active | AID 492947, 2010;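 also: 0% = DMSO controls and full agonism = EC100 isoproterenol or metaproterenol; nearly all actives have a fitted effect of over 65% in size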
Target sequence (P07550 whole entry, looked up): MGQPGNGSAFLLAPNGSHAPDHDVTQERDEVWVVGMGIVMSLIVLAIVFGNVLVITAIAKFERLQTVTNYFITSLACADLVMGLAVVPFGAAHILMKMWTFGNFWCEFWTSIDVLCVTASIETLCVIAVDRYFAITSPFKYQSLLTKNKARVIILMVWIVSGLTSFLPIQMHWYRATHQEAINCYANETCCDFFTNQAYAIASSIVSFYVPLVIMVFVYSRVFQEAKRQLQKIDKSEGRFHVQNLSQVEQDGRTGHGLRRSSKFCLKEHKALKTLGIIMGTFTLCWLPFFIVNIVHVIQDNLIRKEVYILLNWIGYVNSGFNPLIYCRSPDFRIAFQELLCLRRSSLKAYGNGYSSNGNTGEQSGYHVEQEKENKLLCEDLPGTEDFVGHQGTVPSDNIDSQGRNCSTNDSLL
VP16 counter – VP16 counterscreen qHTS for inhibitors of ROR gamma transcriptional activity. Drosophila S2 Gal4-VP16 UAS-luciferase, luminescence, 20 h. Potency, µM (highest dose often 53.6 µM), for inactives: at the top dose activity, negative = inhibition, most hits filed as inhibitors. 310,000 tested, 3.5% active. AID 2546, 2010;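 also: Gal4-VP16 expression switched on by copper sulfate through the metallothionein promoter; nearly all actives have a fitted effect of over 50% in size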
* hit, by the source's call; ? = inconclusive; . = no result shown; [ ] = dose if it differs, or a comment. Only some compounds are listed: those with a hit (about 5.7% of all), similar ones and a draw of the others. Calls follow the shape of the dose curve; as a rule, active = well fitted curve in the direction sought with a large enough effect; inconclusive = small, poorly fitted or top-dose-only effect, or another doubt; inactive = no such curve, though single readings can be large; an effect the other way counts as inactive or inconclusive. Unless noted, % is scaled to controls: 0 for no effect and ±100 for the full control effect; potency is read from the fitted curve at half-maximal effect.

SMILES	RORgamma inh	NPSR antag	B2AR arrestin	VP16 counter
COc1cc2c(cc1OC)CN(CCC(=O)c1ccc(Br)cc1)CC2	11.2µM*	7.9%	-0.1%	?
COc1cccc(/C=N/NC(=O)CC2C(=O)NN=C2C)c1OC (stereo not drawn)	-20.3%	-1.7%[46.1 µM]	-0.8%	-3.6%
CC(=O)c1ccc(-c2cccc(-c3nc4ccccn4c3NC3CCCCC3)c2)cc1	.	.	-0.2%	.
COc1ccc(CNC(=O)C(C)Sc2nc3ccccc3c(=O)n2CC2CCCO2)cc1 (stereo not drawn)	.	.	0.0%	.
CCC1(CC)NC(=O)N(CC(=O)Nc2sc3c(c2C(N)=O)CCC3)C1=O	13.7%	-7.9%[46.1 µM]	-0.4%	-1.6%
COc1ccccc1-c1c(-c2ccc(OCC(=O)NN)cc2O)n[nH]c1C(F)(F)F	-25.5%	13.6%	1.6%	11.2µM*
CCC(=O)Nc1nc2ccccc2n1Cc1ccc(C)cc1	0.398µM*	?	0.0%	0.891µM*
CCn1c(Cc2ccc(OC)cc2)nc2ccccc21	11.2µM*	.	-0.7%	35.5µM*
Cc1ccc(Cl)c2sc(N3CCN(C(=O)c4ccco4)CC3)nc12	.	.	0.0%	.
O=S1(=O)C=C(Sc2nc3ccccc3s2)c2ccccc21	4.47µM*	10µM*	-0.2%	2.82µM*
Cc1ccc2nc(NC(=O)c3ccccn3)sc2c1	0.355µM*	-41.0%	0.0%	1.12µM*
Oc1c(C(c2ccccc2)N2CCN(Cc3ccccc3)CC2)sc2ncnn12 (stereo not drawn)	7.9%	-10.2%[46.1 µM]	0.2%	4.8%
O=C(CSc1nnc(-c2ccc3c(c2)OCO3)o1)Nc1ncc(Cl)cc1Cl	0.794µM*	23.2%	10.1%	0.562µM*
FC(F)(F)c1nnc2c(Sc3ccccc3)nc3ccccc3n12	-2.5%	-6.9%[46.1 µM]	-0.2%	-7.4%
Cc1ccc(C(C)(C)C)c(SCC(=O)Nc2nnc(C)s2)c1	7.08µM*	.	-0.4%	-17.3%
Cc1cc(C)nc(N/N=C/c2ccco2)n1	23.0%	-6.6%[46.1 µM]	0.1%	14.3%
CC(C)(O)C#Cc1ccc(CN2CCC(n3nccc3NC(=O)C3CC3)CC2)cc1	0.2%	.	0.8%	13.4%
Cc1ccc(N2CCN(c3ccc(NC(=O)CCC(=O)O)cc3)CC2)cc1	-1.5%	8.3%	-0.3%	-16.6%
O=C(NNS(=O)(=O)c1ccc(F)cc1)c1cnn(-c2ccccc2)c1C(F)(F)F	?	-7.8%	0.3%	12.6µM*
CCNc1ncc2nc(-c3cn(C)c4ccccc34)c(=O)n(Cc3ccc(F)cc3)c2n1	-16.3%	.	.	3.0%
CCCn1nnnc1NC(=O)COc1ccc(Cl)c(C)c1	5.01µM*	-4.0%[46.1 µM]	0.1%	4.47µM*
CC1CCCCC12NC(=S)N(c1ccccc1)N2 (stereo not drawn)	?	-1.6%	0.0%	4.1%
Cc1c(Br)c(-c2n[nH]c(=S)n2Cc2ccco2)nn1C	22.4µM*	-0.9%	-1.0%	-2.8%
O=C(CCN1CCCCC1)NNC(=S)NC(=O)c1ccc(Br)cc1	2µM*	3.8%	-0.4%	8.91µM*
CC(=O)Nc1ccc(NC(=S)NC(=O)c2ccc(C(C)(C)C)cc2)cc1	?	.	.	-4.8%
SMILES	RORgamma inh	NPSR antag	B2AR arrestin	VP16 counter
NC(=S)Nc1cccc(O)c1	-14.4%	8.0%	-0.4%	5.7%
CC(C)NC(=O)c1ccccc1NC(=O)/C=C/c1cccc([N+](=O)[O-])c1	?	-26.6%	-1.1%	7.94µM*
CCCN(S(=O)(=O)c1ccccc1F)S(=O)(=O)c1ccccc1Br	-13.9%	.	-0.4%	5.4%
COC(=O)c1cccc(/C=N/NC(N)=S)c1O	2µM*	-16.2%	?	7.08µM*
Cc1cccc(Nc2nc(-c3cccs3)cs2)n1	?	-46.1%	0.2%	?
CC(C)(C)C(=O)N1CCc2cc(-c3csc(N)n3)ccc21	12.6µM*	-13.9%[46.1 µM]	-0.4%	10µM*
C=C(C)CNC(=S)NNC(=O)c1ccco1	3.55µM*	10.3%[46.1 µM]	?	5.01µM*
Cc1nc(NC(=O)c2cc3ccccc3o2)sc1C	10µM*	.	-1.1%	?
COc1ccc(C(=O)N/N=C/c2sc3ccccc3c2O)cc1	2.24µM*	-36.9%	-0.9%	3.98µM*
Cn1ncc2c(NNC(=O)c3ccc(Cl)c(Cl)c3)ncnc21	0.316µM*	-10.6%	0.5%	1.12µM*
COc1ccc(NC(=O)/C(C#N)=C/c2ccc(Sc3nncn3C)c([N+](=O)[O-])c2)cc1	-40.1%	-7.7%	-0.1%	22.4µM*
CC(C)(C)OC(=O)NCCCC[C@H](NC(=O)c1nc[nH]c1C(=O)NCc1ccccc1)C(=O)OC(C)(C)C	14.1µM*	?	0.6%	?
O=C(NCc1ccccc1)c1ccc(/C=N/O)nc1	5.01µM*	9.5%[46.1 µM]	-0.3%	2.3%
Cc1cc2c(s1)c1c(n2C)C(=O)N(Cc2ccccc2F)C1	.	.	-0.9%	.
CC(C)c1ccc(-c2csc3nc[nH]c(=O)c23)cc1	?	.	3.0%	-11.1%
CC1(C)Nc2ccc(O)cc2-c2c1ssc2=S	8.91µM*	-3.3%[46.1 µM]	0.2%	?
CC(C)N(Cc1ccccc1)C(=S)NC(=O)C1(C)CC1(Cl)Cl (stereo not drawn)	0.562µM*	-18.8%	0.5%	2.51µM*
O=C(COC(=O)CNC(=O)c1ccc(Cl)cc1)Nc1cccc(S(=O)(=O)N2CCCC2)c1	-7.2%	5.6%	0.3%	-5.3%
COc1ccc(/C=N/Nc2cc(C)nc(-n3nc(C)cc3C)n2)c(OC)c1	0.199µM*	-57.4%	0.0%	0.282µM*
CC1=NN(C(N)=S)C(=O)C1N=Nc1ccc(Br)cc1 (stereo not drawn)	0.447µM*	.	0.1%	1.26µM*
CC(=O)C(C)n1c(CN(C)Cc2ccccc2)nc2c1c(=O)n(C)c(=O)n2C (stereo not drawn)	-1.1%	.	-0.6%	?
CO[C@H]1COC(=O)C/C=C\[C@@H](C)COC(=O)[C@@H](OCc2ccccc2)/C=C\[C@@H]1C	-16.2%[10 µM]	.	.	-7.3%[10 µM]
O=C(NC(=S)NNC(=O)c1ccco1)c1ccc(F)cc1	11.2µM*	.	-0.3%	?
CC(C)c1ccc(OCC(=O)Nc2ccccc2C(=O)N2CCOCC2)cc1	7.6%	.	-0.1%	3.6%
O=C(CNC(=S)NC(=O)C1CCCCC1)c1ccccc1	7.94µM*	-39.0%	-0.6%	?
COc1ccccc1/C=C/c1nc2ccc(OC(C)=O)cc2c(=O)o1	?	.	-0.3%	?

Screens from PubChem.
